MCL1 BIM primary: MCL1-BIM-BH3 interaction inhibition (human); inhibition, % at 10.9 µM; GST-MCL1 / FITC-Bim-BH3 fluorescence polarization; 0.68% of 320,000 active; Q07820;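 active means inhibition above the mean inhibition of all tested compounds plus 3 SD, set per campaign, cut at about 40% in these data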;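 further: higher means more loss of mP so more displacement of Bim peptide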
IDE inh: inhibitors of human insulin-degrading enzyme in cells. P14735. HEK cells, FAbetaB cleavage, fluorescence polarization. inhibition, % at 5.59 µM. 0.41% of 320,000 active;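 active means percent inhibition above the average of all tested compounds plus 3 SD, set per screening campaign, cut at about 16% in these data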;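 further: IDE supplied by intact live HEK cells; FP after avidin binding of uncleaved biotin substrate so inhibition keeps polarization high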
MEX-5 binding: C. elegans MEX-5 TCR-2 RNA binding activity | 0.38% of 300,000 active | Q9XUB2 | activity score (negative = inhibition of binding), % at 10 µM | MEX-5/FITC-TCR2 RNA binding, fluorescence polarization; hits give low values;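 active means inhibition past about -25% in most replicates, and total fluorescence under double the plate's negative control median, limit read from the data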
IDE cell activ: IDE (human) activation, cell-based. HEK cells, FAbeta-B cleavage, fluorescence polarization; 0% vehicle, 100% cell-free pure enzyme wells. 0.073% of 340,000 active. activation, % at 5.96 µM. AID 493087;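 active means activation above the mean of all tested compounds plus 3 SD, set per screening campaign, cut at about 17% in these data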
Bcl-xL primary: Bcl-xL (human) inhibition; AID 2129; inhibition, % at 10.9 µM; 0.7% of 320,000 active; GST-Bcl-xL / FITC-Bim BH3 peptide fluorescence polarization;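 active means inhibition above the mean of all tested compounds plus 3 SD, cutoff set per campaign, cut at about 30% in these data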;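 further: inhibitors lower millipolarization by displacing the labeled peptide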
Target sequence (Q07817 whole entry, looked up): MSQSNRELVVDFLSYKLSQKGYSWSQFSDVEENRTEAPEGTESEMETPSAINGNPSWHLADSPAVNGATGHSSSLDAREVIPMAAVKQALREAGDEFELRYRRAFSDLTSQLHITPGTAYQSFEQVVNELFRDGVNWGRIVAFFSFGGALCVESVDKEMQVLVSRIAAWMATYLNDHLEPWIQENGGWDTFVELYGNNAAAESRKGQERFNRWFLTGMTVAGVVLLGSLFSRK
GLD-1 RNA inh: GLD-1-TGE RNA interaction inhibition (C. elegans) | purified GLD-1 + fluorescein TGE RNA, fluorescence polarization | inhibition, % at 5.96 µM | 0.44% of 320,000 active | AID 2280;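 active means percent inhibition above a per-plate cutoff, the plate mean of test compounds plus 3 SD, cut at about 30% in these data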
Target sequence (Q17339 whole entry, looked up): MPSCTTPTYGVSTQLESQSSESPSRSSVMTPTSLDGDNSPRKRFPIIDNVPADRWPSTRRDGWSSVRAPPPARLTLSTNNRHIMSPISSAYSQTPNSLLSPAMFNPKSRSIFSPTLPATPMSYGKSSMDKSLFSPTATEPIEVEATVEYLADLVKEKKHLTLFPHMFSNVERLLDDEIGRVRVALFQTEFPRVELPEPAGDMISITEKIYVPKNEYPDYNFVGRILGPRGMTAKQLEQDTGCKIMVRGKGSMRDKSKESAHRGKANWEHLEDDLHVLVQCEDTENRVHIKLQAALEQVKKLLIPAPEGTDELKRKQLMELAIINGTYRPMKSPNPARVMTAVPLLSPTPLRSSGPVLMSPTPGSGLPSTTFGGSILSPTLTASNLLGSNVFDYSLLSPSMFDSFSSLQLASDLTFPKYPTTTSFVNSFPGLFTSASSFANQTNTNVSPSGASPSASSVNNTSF
Each line names hits and unclear results; the compound was inactive in the other large screens. Shown are actives, neighbours in structure and some others; about 1.5% of the full set was active somewhere.

COCCCn1c(=NC(=O)c2ccncc2)c(C#N)cc2c(=O)n3cccc(C)c3nc21	Bcl-xL primary 41.2
Nc1c(Cl)cc(-c2cn(CCC(=O)O)c(-c3ccncc3)n2)cc1Cl	none (no result: MEX-5 binding)
CCC(C)(C)c1ccc(OCC(=O)Nc2ccncc2)cc1	Bcl-xL primary 69.1
COc1ccccc1C1C2CCCCC2(O)CCN1CC(=O)Nc1ccccc1 (stereo not given)	none
O=C(CN1CCN(C(=O)c2ccco2)CC1)N1CCc2[nH]c3ccccc3c2C1	Bcl-xL primary 35.7 (no result: IDE cell activ)
CC1=Nc2cccc3cccc(c23)N1C	MEX-5 binding -28.6
O=C(NNC(=O)c1csc(-c2cccnc2)n1)c1ccccc1	MEX-5 binding -26.4
Cc1cccc(N2CCN(C(=S)Nc3ccc4nc(N5CCN(C)CC5)cc(C)c4c3)CC2C)c1 (stereo not given)	IDE cell activ 30.1
COc1cccc(CNC(=O)CCCn2nc(C)c3c(C)n(-c4ccc(C)cc4)nc3c2=O)c1OC	none
Cc1nn(-c2ccc(Br)cc2)c(=O)c2ccccc12	Bcl-xL primary 30.8
C/C(CC(=O)Nc1ccc(N(C)C)cc1)=N\NC(=O)c1ccncc1	IDE cell activ 18
COc1cc(C(C)=O)ccc1OCC(=O)Nc1ccc(Cl)c(S(=O)(=O)N2CCOCC2)c1	none (no result: MEX-5 binding)
O=c1oc2ccc(Cl)cc2nc1/C=C(\O)c1cccs1	MEX-5 binding -66.6
O=C(Nc1ccccc1F)c1coc(=O)c(Br)c1	MEX-5 binding -55.9
COc1cccc2cc(-c3nc4ccccc4o3)c(=O)oc12	none
O=[N+]([O-])c1cc([N+](=O)[O-])c2cc(-c3cccnc3)[nH]c2c1	Bcl-xL primary 35.6
CCCCN1C(=O)/C(=C2/Sc3ccc(OC)cc3N2CC)SC1=S	MEX-5 binding -25.7
Cc1ccc2oc(=O)c(/C=C(\O)c3cccs3)nc2c1	MEX-5 binding -44.8
N#C/C(=C\c1ccccc1[N+](=O)[O-])C(=O)NCc1ccccc1	Bcl-xL primary 33.9
CN(C)c1ccc(/C=C/C(O)=C2/C(=O)N(C)C3(C)CC2c2ccccc2O3)cc1 (stereo not given)	IDE inh 42.3 (no result: IDE cell activ)
O=C1c2ccccc2C(=O)N1/N=C/c1ccc(O)c(O)c1O	MEX-5 binding -53.2 (no result: MCL1 BIM primary, IDE inh, Bcl-xL primary, GLD-1 RNA inh)
COc1ccccc1OCc1ccc(C(=O)Nc2ccc(Cl)cn2)o1	none
C=CCn1c(=O)/c(=C/c2ccc(Cl)cc2)s/c1=C(/C#N)c1nnc2n1CCCCC2	none
Nc1ccccc1N=Nc1ccccc1N	MCL1 BIM primary 46.5, Bcl-xL primary 45.8
COc1ccc(OC)c(-c2oc3ccccc3c(=O)c2O)c1	none
Oc1ccc(N=Nc2n[nH]c(-c3ccccc3)n2)cc1	MEX-5 binding -37
Cc1ccc(NC(=O)c2sc3nc4c(c(-c5ccco5)c3c2N)CCC4)cc1	MEX-5 binding -55.3, GLD-1 RNA inh 63.5
Cc1ccc(C(=O)N2CCN(C(=O)c3ccccc3)C2c2ccc(N(C)C)cc2)cc1 (stereo not given)	none
CC1N(C)c2cc(NC(=O)c3ccco3)ccc2C1(C)C (stereo not given)	GLD-1 RNA inh 36
C=CCN1C(=O)/C(=C2/Sc3ccc(OC)cc3N2CC)SC1=S	MEX-5 binding -39.8
C=CCOc1ccc(C(c2c(O)nc(SC)[nH]c2=O)c2c(O)nc(SC)[nH]c2=O)cc1	none
COc1ccc(/C=C(\C#N)C(=O)Nc2cc(C)c(Cl)cc2OC)cc1O	IDE cell activ 20.2
CC(CC(=O)N1CCN(c2ccccc2)CC1)S(=O)(=O)c1ccc2c(c1)NC(=O)CO2 (stereo not given)	none
CCn1c(COc2c(C)cccc2C)nnc1SCC(=O)N1CCN(c2ccccc2)CC1	none
Cc1ccc(C(C(=O)NCCc2ccccc2)N(C(=O)c2csnn2)C2CC2)cc1 (stereo not given)	none
Cc1ccc2c(c1)CCCN2C(=O)c1cc(C)on1	none
O=C(Nc1c2ccccc2nc2ccccc12)C(Cl)(Cl)Cl	Bcl-xL primary 36.5
Cc1ccc(S(=O)(=O)N2CCC(NC(=O)c3cccnc3)CC2)cc1Cl	none
CCO/C=C1\SC(=S)N(c2ccc(Cl)cc2)C1=O	none
O=C(NCc1ccco1)Nc1cccc([N+](=O)[O-])c1	none (no result: MCL1 BIM primary, IDE inh, Bcl-xL primary, GLD-1 RNA inh)
Cc1ccc(S(=O)(=O)Nc2nc3ccccc3nc2Nc2cccc(S(=O)(=O)N3CCCC3)c2)cc1	Bcl-xL primary 36.6
Cc1n[nH]c(C)c1NC(=O)CSc1nnnn1-c1cccc(F)c1	none (no result: MCL1 BIM primary, MEX-5 binding, Bcl-xL primary)
CCCCn1c(=NC(=O)c2cccnc2)c(C#N)cc2c(=O)n3cccc(C)c3nc21	MCL1 BIM primary 47.9, Bcl-xL primary 46.3
CCN(CC)CCCNc1nc(SC)nc2sc3c(c12)CCN(C)C3	Bcl-xL primary 70.6 (no result: IDE cell activ)
N#C/C(=C/c1ccc(Br)s1)C(=O)NCCc1c[nH]c2ccccc12	none
CC1CCCN(C(=O)c2cc(N3C(=O)C4C5CCC(C5)C4C3=O)ccc2Cl)C1 (stereo not given)	none (no result: IDE cell activ)
C[C@@]12C(=O)N(c3ccc(Br)cc3)C(=O)N1[C@@H]1c3ccccc3OC[C@@H]1[C@H]2c1ccccc1	none (no result: MCL1 BIM primary, MEX-5 binding, Bcl-xL primary)
CC1=NN(C(N)=S)C(=O)C1N=Nc1c(Cl)cc([N+](=O)[O-])cc1Cl (stereo not given)	MEX-5 binding -31.0
COc1cccc(/C=N/NC(=O)c2ccc(=O)[nH]n2)c1O	MEX-5 binding -35.0
O=[N+]([O-])c1ccc(O)c2cccnc12	MCL1 BIM primary 48, Bcl-xL primary 44
COc1ccc(OC)c(CN2CCN(C(=O)c3cc4ccccc4cc3O)CC2)c1	none
O=C(CS)Nc1ccc2ccccc2c1	IDE inh 17.3
CC(=O)Nc1ccc(N2S(=O)(=O)c3ccccc3S2(=O)=O)cc1	IDE cell activ 20 (no result: MEX-5 binding)
CCCCNC(=O)CN1CCC2(O)CCCCC2C1c1ccccc1OC (stereo not given)	GLD-1 RNA inh 79.3
Cc1ncc(CO)c(/C=N/Nc2ccc(C(F)(F)F)cn2)c1O	MCL1 BIM primary 43.3, Bcl-xL primary 39.6
COc1cc(Cl)c(C)cc1NC(=O)CSc1ccc(NC(C)=O)cc1	IDE inh 17.8
Cc1ccc2[nH]c(=O)c(CN(CCO)Cc3nnnn3CCc3ccccc3)cc2c1	MEX-5 binding -32.0
COc1ccc(OCc2n(CC(=O)OC3CC(C)CCC3C(C)C)c3ccccc3[n+]2C)cc1 (stereo not given)	IDE cell activ 18.2
N#C/C(=C\c1cccnc1)C(=O)Nc1ccccc1[N+](=O)[O-]	Bcl-xL primary 34.1
Cc1ccc2nc3sc(C(=O)N4CCCc5ccccc54)c(N)c3cc2c1	MEX-5 binding -34.8
Cc1ccc2[nH]c3c(c2c1)CN(C(=O)CN1CCN(c2cccc(C)c2C)CC1)CC3	Bcl-xL primary 37.6
